Data published in PubChem BioAssay AID504706 (National Center for Advancing Translational Sciences (NCATS), 2011).
Screen size: about 320,000 compounds; about 200 (0.062%) were called active. Another 6% or so got no clear call; they are omitted. The full list was thinned out, with actives kept by preference. Unmarked numbers belong to inactive results. Calls come from the whole dose curve; as a rule, active = well fitted activation curve with a large enough effect; inconclusive = small, poorly fitted or top-dose-only effect; inactive = no such curve, though single readings can be large or run the other way.

test: qHTS assay for re-activators of p53 using a Luc reporter; settings: H1299 p53-A138V BP100-luciferase reporter, luminescence, 24 h; series mostly up to 92.2 µM; activity change, positive = activation: at the top concentration; note: nearly all actives have a fitted effect of over 45% in size; for activity change, positive = activation: % of control where 0% means no effect
Method in brief: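 H1299 (p53-null), stable ts p53-A138V + BP100-Luc; 1000 cells/well, Opti-MEM/10% FBS; cpd 4 pt, 1:5; 24 h, 37 deg C, 5% CO2; detection reagent 10 min RT; luminescence.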
Potency is the fitted concentration of half-maximal effect.

Structure (SMILES) | activity change, positive = activation [%] | Potency
CCN(CC(=O)NC(C)C)C(=O)c1cc(S(=O)(=O)N2CCCCC2)ccc1N1CCCCC1 | -0.998 | 
CN(C)C(=O)CCc1ccc2c3c([nH]c2c1)[C@]1(C)[C@@H](C(=O)N2CCCCC2)C[C@H](CC(=O)NCCC2=CCCCC2)C(=O)N1CC3 | -5.25 | 
COc1ccc(/C=C(\C#N)c2c[nH]c3ccccc23)cc1 |  | 31.6 µM (active)
CCN(C(=O)COC(=O)CCC(=O)c1cccs1)C1CCCCC1 | -2.62 | 
O=C(C[C@@H]1C/C=C\CCC(=O)OC[C@@H]2CCCN2C1=O)NCCO | -5.06 | 
Cc1nn(-c2ccccc2)c(Cl)c1C(=O)Nc1ccccc1 | 10 | 
Cc1ccc(S(=O)(=O)N2C[C@@H]3CCCC[C@@H]3[C@@H](C)[C@H]2c2cn(Cc3ccccc3)c3ccc(F)cc23)cc1 | 10 | 
C[C@@H]1CN([C@H](C)CO)C(=O)c2cc(NC(=O)NC3CCCCC3)ccc2O[C@H]1CN(C)S(C)(=O)=O | 2.47 | 
CC1(C)CC[C@@]2(C(=O)O)C(C1)C1=CCC3[C@@]4(C)CC[C@H](O)C(C)(C)C4CC[C@@]3(C)[C@]1(C)C[C@H]2O (some centres not stated) | -3.51 | 
COc1cc(OC)cc(C(=O)NC(C(=O)N2CCC2)C(C)C)c1 (configuration not stated) | -1.81 | 
COc1cc(S(=O)(=O)N2CCN(C(=O)C3CC3)CC2)ccc1NC(C)=O | -5.44 | 
O=C(COC(=O)c1ccncc1)Nc1ccc2c(c1)OCO2 | 0.759 | 
CC(=O)C[C@H](O)CC(=O)[C@@H]1OC(=O)[C@@H](C)C/C=C\Cc2ccccc21 | -0.871 | 
O=C(O)/C=C/c1ccc2c(c1)OCCO2 | 1.53 | 
CCCCNC(=O)C(C)N(CCN(C)C)C(=O)CCCCCN1C(=O)NC(c2ccc(Cl)cc2)C(C(=O)OCc2ccccc2)=C1C (configuration not stated) | -8.52 | 
O=C(Nc1cccc(S(=O)(=O)N2CCCCC2)c1)c1cncc(Br)c1 | 0.992 | 

Structure (SMILES) | activity change, positive = activation [%] | Potency
COc1cccc(/C(C)=N/Nc2ncc(Cl)cc2Cl)c1 |  | 5.01 µM (active)
CC[C@]12c3[nH]c4cc(CCC(=O)N(C)C)ccc4c3CCN1C(=O)[C@@H](CC(=O)NCCCn1ccnc1)C[C@@H]2C(=O)N1CCN(C(=O)C2CC2)CC1 | -3.3 | 
COc1ccc(Br)cc1CN(C)C(=O)C1CC(=O)N(C2CCCC2)C1 (configuration not stated) | -4.98 | 
COc1ccc(C(=O)COC(=O)CN2C(=O)C3CC=CCC3C2=O)c(OC)c1 (configuration not stated) | -10.4 | 
COc1ccc(/C=C/C(=O)OCC(=O)NC2CCCCCC2)cc1OC | -1.46 | 
COc1cc(/C=C2\Oc3ccc(C#Cc4ccc(O)cc4)cc3C2=O)cc(OC)c1 | 14 | 
O=C(/C=C/c1ccc(Cl)c([N+](=O)[O-])c1)c1ccc(O)cc1 | -13.6 | 
COc1cc2c(-c3ccc4c(c3)OCO4)c(-c3ccsc3)oc(=O)c2cc1OC | 2.64 | 
COc1ccccc1C(=O)Nc1ccc(C)c(S(=O)(=O)N2CCCCC2)c1 | -8.11 | 
COc1ccc(C(=O)Nc2cc(S(=O)(=O)N3CCCC3)ccc2Cl)cc1 | -1.71 | 
Cc1ccc(NS(=O)(=O)c2ccc(C(C)C)cc2)cc1S(=O)(=O)N1CCOCC1 | -4.53 | 
Cc1nn(-c2ccccc2)c(C)c1/C=C/C(=O)OC(C)C(N)=O (configuration not stated) | 8.78 | 
CC(=O)N(O)CCCCCNC(=O)CCC(=O)N(O)CCCCCNC(=O)CCC(=O)N(O)CCCCCNC(=O)CCC(=O)O | -0.988 | 
O=C(N[C@H]1C/C=C\C(c2ccc(F)cc2)N(Cc2ccccc2)C(=O)C1)OCC1c2ccccc2-c2ccccc21 (some centres not stated) | -0.803 | 
Cc1ccc2c(c1)NC(=O)[C@@]1(C)[C@@H](c3ccccc3)[C@H]3COc4ccc(Cl)cc4[C@@H]3N1C2=O | 0.966 | 
CC[C@]12c3[nH]c4ccc(OC)cc4c3CCN1C(=O)C(CC(=O)NCCN1CCOCC1)C[C@@H]2C(=O)N1CCN(C(=O)C2CC2)CC1 (some centres not stated) | 2.11 | 
